This is an account of results in PubChem BioAssay AID1508600 (Functional Genomics Laboratory (NCATS/FGL), 2020).

Out of some 53,000 sequences screened, about 3,700 (7%) were called active.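 The calls were made as follows: active = gene knockdowns whose robust z-score for IL-1 alpha signal is at least 2 or at most -2, so actives lie on both sides; inactive = the rest.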 The full list was thinned out, with actives kept by preference.

This assay in a line: Components of the Cytosolic LPS Sensing Pathway: Gene Identification via Genome-wide siRNA Screen.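 Also: robust z of the log signal after scaling to non-targeting control siRNA wells of the plate.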 The following applies: RAW264.7 macrophages, IL-1a HTRF, actives lie on both sides, screened at 100 nM (by protocol), cells primed 5 h with Pam3CSK4 first. In outline: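 Mouse macrophage line RAW264.7 is transfected with siRNA (100 nM final), grown 48h, primed with TLR ligand Pam3CSK4 5 h and given intracellular LipidA 24 h. IL-1a in supernatant is read by HTRF and viability by luminescence.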
On the technique in general: Time-resolved FRET reads energy transfer from a long-lived donor to a nearby acceptor.
As for CGCAGAAAGAGCAUCAGAUTT against Atg9a, the z-score was -2.42 (active).

As for GCCAGGUUUUCUCCAUAGATT against Tmem44, the z-score is -0.841 (inactive). Take GGUGAAUAGAACAUCAUCUTT against Lrrc29: the z-score was -1.76 (inactive). Regarding GGUGUCAACUUUAUUCUUUTT against Rab1a, the z-score is 0.813 (inactive). Turning to “GGUGGAAUAUAGCUUCAUCTT against Ifngr2”, the z-score is 1.06 (inactive). As for GGAAAUGUUUCUGUUCAUUTT against Nipsnap3b, the figure is 0.295 (inactive); as for GCCAUUGGGUGUAACAUUUTT against Mpp6, 3.35 (active). For GCCAUACUUCCCUACAAAATT against Kctd19, the z-score is 0.233 (inactive). For GGCCAAUAAAGAAACAAACTT against Cst9 the value was 1.08 (inactive); for GCAAUAAGGGCAUUAUAAATT against Wdhd1, -0.407 (inactive). As for GGAUAUAACCAUCCUCUGUTT against Zscan29, the figure is 0.578 (inactive); as for GCAACGCAGUACUCUACCCTT against Tns2, 0.557 (inactive); as for GCCAGAUCUGUUAACCGCCTT against Gzmk, 2.15 (active).

In the case of GCUCGUUUGAUGCUGUCUCTT against Prkag1, the z-score is -1.17 (inactive). As for “GCCAAGUACUCGUUUCCACTT against Wtap”, the z-score was 0.826 (inactive).

As to GCUCCGUGUUGACUCAAAATT against Foxg1, the z-score was 2.46 (active).

With “GCAGCUUAAGUUGCCCAAGTT against Aatk”, the z-score was -0.27 (inactive). Turning to GCAUUAAAAACCCUUUUUGTT against B230354K17Rik, the z-score was 1.68 (inactive). For CCCAUUCACUCAUCACAUGTT against F630003A18Rik the value was -1.4 (inactive); for GGAGAAUAUGUCGUCAUGATT against Gabra3, -1.09 (inactive). In the case of GGAGAUGUAACCAUAGGCCTT against Dctn6, the z-score was 2.07 (active). In the case of GGAAGUGAUUCUGCUAUGUTT against Cenpn, the z-score was -1.69 (inactive).

GCAAGCAAUAGAGGAACCUTT against Rnf38: the z-score is 0.0643 (inactive).

On to GGCUUCGUAGCUUUACAAATT against Abca6, for which the z-score is -0.846 (inactive). For GGCCUGUUUUGUACUUUUATT against Polr3gl the value was 0.149 (inactive); for GGUGCACACCAAUGUUCUGTT against Efemp2, 2.03 (active).

Regarding GCCAAGUGCUACAACAUCCTT against Ifitm5, the z-score is -0.64 (inactive). For GGACUAAUCCCAUUUUCUUTT against Zfp422 the value was -0.292 (inactive). On to CCCUGACCUUGUGGUAGAATT against Aspdh, for which the z-score was -0.165 (inactive). On to GGCUGUGAUUGGCAAUCUATT against 6430548M08Rik, for which the z-score is -3.04 (active). In the case of GGACAUGCUCUAUAAGAAGTT against Pabpc5, the z-score is -0.642 (inactive). As to GGUUUUGGGCAAAAUUGAGTT against Edf1, the z-score was -0.899 (inactive). For GGCAGACAACUUCUACCAATT against Crim1, the z-score was 2.52 (active). For CCUGUGAAGUAUAACAUCGTT against Fam234b the value was -0.722 (inactive). On to GGAUACAUGUGGUGCCAAUTT against Banf1, for which the z-score was -0.529 (inactive).

For UGUAACCAUGGUUACCGUGTT against Olfr1513, the z-score is 0.311 (inactive).

For CCCAUAGCUAAUGAACCAATT against Sntg2, the z-score was -0.604 (inactive). As to GGAAAAAGCCAAUUAUGUCTT against Fbxl2, the z-score is -0.954 (inactive). Turning to GCACACUGAUGAACUUACCTT against Ston2, the z-score is 2.55 (active). As for GGCGAAUGAAGGUUUCUGGTT against Pex11b, the z-score was -0.581 (inactive). As for CGUGGACAUCGAUAUCACCTT against Slc26a8, the figure is -0.737 (inactive); as for GGCCAGAAGAUCUUCACCATT against Furin, 0.449 (inactive).

In the case of GCACCUCAAAAGAAUUCAUTT against Septin10, the z-score is 1.42 (inactive). Turning to GGCAAACGAUAAAGAAAUCTT against Ptp4a2, the z-score is 1.58 (inactive). CCUUUGGACGCAACCAGUUTT against Ugt1a6b: the z-score was 2.04 (active). Turning to CGACUUUGGAGAAUUUCAATT against Synrg, the z-score was -0.573 (inactive).

For GGUUUGUUUGUUUUUUGGUTT against Ajuba, the z-score is 2.96 (active). Take GGACCAAAGAUGCAUCAGUTT against Zfyve16: the z-score was -0.788 (inactive). Take GGUUAUCUCAAAACUCGACTT against Prox2: the z-score is -0.119 (inactive). In the case of GGCUUCCAGUAAUGACAAUTT against Vwc2l, the z-score is -1.67 (inactive). Consider GGUCAUGGAUGUGCACGAUTT against Krt14, for which the z-score is -2.21 (active). Consider CGCAGUUCAUCGCAUGAUUTT against Arhgef12, for which the z-score was 0.611 (inactive). Regarding GCAUCCUUAGUGAUUUCUATT against Slc48a1, the z-score is 0.601 (inactive). GGUGCCAGAUGUCAAGAAATT against Rpn2: the z-score is -0.685 (inactive). As for GGAACUGGACAAGGACGAUTT against Arhgdia, the figure is 1.17 (inactive); as for CGAGAGAAGCCCAUCAUCATT against Nrg4, 1 (inactive); as for GGUUAUGUCGCUAAGGAAATT against Tmem50a, -0.392 (inactive). As to GGGUUUCAACGGCUGUGACTT against Mef2d, the z-score is -2.73 (active). GGAUGCAUUUUUUCUGGAATT against Nop53: the z-score was 0.85 (inactive). As for GGAGCUUGAAAUUGUCAUUTT against Magoh, the z-score is -3.51 (active). As for GCAAGCACGGAGAACCAAUTT against Selenoi, the figure is -0.212 (inactive); as for GCUGCUCCCUCUAAUAAAATT against Cbr1, -0.913 (inactive). In the case of GGAAGCUGUGGAGAAACUATT against Acox2, the z-score is 2.22 (active). GGUUAUAUCCAUGUGACACTT against Nkg7: the z-score is -1.15 (inactive).

As for GGGACACCAAGUUUUCCAUTT against Paqr7, the z-score is 1.63 (inactive).

On to CCGAUGACAAUCGGCCCUUTT against Gja8, for which the z-score is 0.74 (inactive). For GCUUACAAGUUGCUACUGGTT against Dnajc8 the value was 0.425 (inactive); for GGUCAGACAGCAAUUCACATT against Gpr146, -2.7 (active). For GGAACCUGAAAAUGUAUGUTT against Cxcl10 the value was 0.988 (inactive); for GGAUACAAAUCAGGUUCUCTT against Kansl2, 0.0399 (inactive). Take CGAUAUUUAUCAUGAGUGCTT against Nlrp9c: the z-score is -1.9 (inactive).

As for CCAAGUUUAACAUCCAGGGTT against Pfkm, the z-score is -0.126 (inactive).

For the sequence GGAUGGGUUUGAUCUUAAUTT against Il13ra2, the z-score was 0.519 (inactive).

On to GCCUAUUGUCAGAAAAGUUTT against Usp4, for which the z-score was -0.385 (inactive). For the sequence GGAAAAGAAAGAUGUGACUTT against Trappc9, the z-score was -2.55 (active). In the case of “GGAACUUUUCAUCCUGAAGTT against Fgl1”, the z-score is 0.0919 (inactive). For GGGUUAUGGCUGGAAUCUGTT against Slc12a9, the z-score was -1.52 (inactive). With GGUUCUGCCAUGGAGGAAUTT against Svs5, the z-score was 0.0746 (inactive). Turning to GGUUAUUAUGACCAAGAAATT against Sf3b1, the z-score was -2.71 (active).

With GGAGAGUAAAUACCGACAGTT against Homer2, the z-score is -0.133 (inactive). Take GGAGCUAAAGCUGCUGAUUTT against S100g: the z-score is -0.404 (inactive). As to CGGGAAGCAUCACUAUUUCTT against Nabp1, the z-score is -0.822 (inactive). Turning to CCUGGAUGCAUGGUUAUUATT against Cyp2ab1, the z-score was 2.69 (active). For GGGCCUUACGUCAUUCUCUTT against Dnajb7, the z-score was -0.319 (inactive). As for GCUCAUCGUGUUCGCUAUATT against Tuft1, the figure is -0.235 (inactive); as for GGUGAAAUUCUGAAUGAAATT against Gatb, -0.0515 (inactive); as for “GGGCAAAUUAGAGACCAAGTT against Nwd2”, 0.692 (inactive). As to CGAUGGAAGCACUUAUUUATT against Lep, the z-score is 0.984 (inactive). Turning to GGGUGAUCGCACGAUUGAGTT against Casq2, the z-score was 0.364 (inactive). As to GGAAAUCAAGCUGAAGUUATT against Eqtn, the z-score was 0.231 (inactive). As for GGAACAACAUUGUUCUAAATT against Fstl5, the figure is 0.759 (inactive); as for GGAUAUCCGUGAGAUUUCATT against Timm9, 3.7 (active); as for GGAGAUGCGAGUACAACUGTT against Ermn, 0.479 (inactive).

On to CCUCAUCGACAUAAUGAUUTT against Samhd1, for which the z-score was -0.0182 (inactive). Regarding GGAUCCUUCGCUUUUAUCGTT against Nox1, the z-score is -0.343 (inactive). On to GCUACUUCGGGAAUUUUACTT against Ttc21a, for which the z-score was -1.16 (inactive). GCGAUUUCACACCAUCACATT against Rab10: the z-score is -1.03 (inactive). As to GCUGAUCAUCCGUUUCACUTT against Hdc, the z-score is -0.227 (inactive). As for GGAAAAACUGCUAGAUCUATT against As3mt, the figure is 1.49 (inactive); as for GGCUACAAAGGAGUUCCUATT against Sgf29, 0.516 (inactive); as for GCUAGUUUCCGUCGCUUUGTT against Cpeb4, 0.555 (inactive). With GGAGGUGAUGCAGAUGCUGTT against Gpi1, the z-score was 3.06 (active).

GGACUUUGCCCUGGAUUCUTT against Cnot1: the z-score is -0.216 (inactive). Regarding GGCAGGUAUGGAUGUAUUGTT against Renbp, the z-score was -1.72 (inactive). As for GGAAACAGCACAACAAACGTT against Adam26a, the figure is 2.93 (active). Turning to CCUUUUAUAACUGCUCUCUTT against Jpt2, the z-score is -1.01 (inactive). With GCAGAGGGACAGUCUACAUTT against Rorc, the z-score is -0.534 (inactive). With GGAUAUCUCACUGCUUUUATT against Mpp5, the z-score is 2.13 (active).
